About 22,000 (7.3%) of roughly 300,000 compounds were called active. Roughly 2% stayed inconclusive and do not appear here. The full list was thinned out, with actives kept by preference. Unmarked numbers belong to inactive results. No stated cut-off is given here; in the data, active means activity score below about -60%; inconclusive means mostly about -28% to -61%; inactive means positive scores.
Assay: Activators via SNCA 5'UTR binding, MLPCN (AID 1814)
Conditions: alpha-synuclein 5'UTR reporter, activators screen; stronger effect = lower value; tested at 7.5 µM

Structure (SMILES)	activity score
O=C1C(C=NCC2CCCO2)=C(O)c2ccccc21 (configuration not stated)	-95.6% (active)
C=CCOc1ccc(/C=C2\SC(=S)N(CCC(=O)O)C2=O)cc1	80%
COc1ccc(Nc2cc(C)nc(-n3nc(C)cc3C)n2)cc1	92.8%
COc1ccc(OCc2cc(C(=O)N3CCCC3)no2)c2ccccc12	-148% (active)
CC(=O)c1cccc(NC(=O)Nc2ccc(C)cc2)c1	-144% (active)
Fc1cccc(Cl)c1CSc1ccc(-c2ccco2)nn1	-172% (active)
Cc1noc(C)c1/C=N/Nc1ccc2ccccc2n1	-146% (active)
COC(=O)c1sc(NC(=S)NC(=O)c2ccc(C)cc2)nc1C	-102% (active)
O=C(NNC(=O)c1ccc(Cl)cc1Cl)c1cccs1	-115% (active)
Cc1ccc(Cl)c(OCC(=O)N2CCc3ccccc3C2)c1	-117% (active)
COc1cc(OC)c(C(=O)Nc2ccc(N(C)C)cc2)cc1OC	-129% (active)
Cc1ccnc(Nc2nc3ccccc3s2)n1	-81.3% (active)
COC(=O)/C(=C1\Oc2ccc(C(C)(C)C)cc2S1)C(F)(F)F	-189% (active)
CCN(CC)C(=O)CSc1nc2ccccc2o1	-63.8% (active)
COc1ccc(C(=O)Nc2ccccc2C(=O)N/N=C/c2ccccc2OC)cc1	-124% (active)
COc1ccc(-c2cc3n(n2)CCc2nc4ccccc4n2-3)cc1	-137% (active)
Nc1c(C(=O)Nc2ccc3c(c2)OCCO3)nnn1Cc1ccccc1	-194% (active)
CN(C(=O)c1ccccn1)c1nnc(-c2ccccn2)s1	-110% (active)
O=C(Nc1nc(-c2ccc3c(c2)OCO3)cs1)c1ccncc1	-99.5% (active)
Cc1cc(O)c(NC(=O)c2ccc(C)c([N+](=O)[O-])c2)cc1C	-110% (active)
O=C(Nc1ccccc1)Nc1ccc(C(F)(F)F)cn1	-120% (active)
COc1c(C)c2c(c(O)c1C/C=C(\C)CCC(=O)O)C(=O)OC2	76.6%
O=C(Cn1cc(C(=O)c2cccs2)c2ccccc21)NCc1cccs1	-69.5% (active)
CNC(=O)/C(C#N)=C/c1c(F)cccc1Cl	-73.3% (active)

Structure (SMILES)	activity score
Cn1c(=NC(=O)C2CC2)sc2cc(F)cc(F)c21	-88% (active)
FC(F)(F)Oc1ccc(-c2cn3cccnc3n2)cc1	-80.4% (active)
Cc1cc(Nc2ccc(Br)cc2)nc2ccccc12	-83.2% (active)
CN(c1ccc2nc3ccccc3c(=O)n2n1)C1CCCCC1	119%
COc1ccc(Cn2c(-c3ccc(Cl)cc3)c[n+]3ccccc23)cc1	-155% (active)
NC(=S)N/N=C/c1coc2cc(Cl)ccc2c1=O	-88.7% (active)
O=C(NCCc1ccc(F)cc1)c1n[nH]c2ccccc12	-150% (active)
Cc1ccnc2nc(C(=O)Nc3nnc(-c4ccccc4)o3)nn12	-72% (active)
O=c1c(-c2ccccc2)coc2cc(O)ccc12	-128% (active)
CCS(=O)(=O)N1Cc2ccccc2CC1C(=O)Nc1nc2ccc(F)cc2s1 (configuration not stated)	-83.8% (active)
C=CCSc1nnc(NC(=O)c2ccc(NC(C)=O)cc2)s1	-64.4% (active)
Brc1ccc(C2CC(c3ccccc3)=Nc3ccccc3N2)cc1 (configuration not stated)	-141% (active)
Oc1ccccc1CNc1ncc(Br)cc1Br	-62.4% (active)
CCCCCOc1ccc(CSC2=NCCN2)cc1[N+](=O)[O-]	-150% (active)
COc1ccc(C)c(Cn2c(-c3nonc3N)nc3ccccc32)c1	76.2%
O=[N+]([O-])c1ccccc1N/N=C1\CCc2ccccc21	-187% (active)
COc1ccc(C(=O)Cc2cnn(-c3ccccc3)c2)c(O)c1	-147% (active)
Cc1csc(NC(=O)C2=COCCO2)n1	-132% (active)
COc1cc(CNc2ncn[nH]2)ccc1OCc1ccccc1C	-65.6% (active)
O=C(Nc1cc(C(F)(F)F)ccc1Cl)c1cc(C2CC2)on1	-77.3% (active)
CCN1C(=O)/C(=C2\SC(N3CCCCC3)=NC2=O)c2ccccc21	-151% (active)
Cc1cc(/C=C2/SC(=O)N(CC(=O)OC(C)C)C2=O)c(C)n1C	-159% (active)
COc1ccc(/C=C/C(=O)Nc2c(C)nn(C)c2C)cc1COc1ccc(Br)cc1	50.9%
